Experimental data published in PubChem BioAssay (NCI).
The panel holds about 83,000 compounds, 20% with a hit somewhere; the sample as a whole holds those more often.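 The test compound was applied at a single concentration to cells in 96-well plates for 48 hours, and percent growth was recorded.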 A number with no mark means an inactive call. Active and inactive are the calls of the source. Rule for the calls: active = growth percent below 10; inactive = the rest.

How the values were obtained:
Experiment in all cases: NCI-60 one-dose screen, 48 h (100 = growth as untreated, 0 = no growth, -100 = all killed)
Conditions in all cases: 10 µM unless noted
T-47D breast = system: T-47D breast
BT-549 breast = system: BT-549 breast
MDA-MB-435 melanoma = system: MDA-MB-435 melanoma
SW-620 colon = system: SW-620 colon
HCT-116 colon = system: HCT-116 colon
HCC-2998 colon = system: HCC-2998 colon
KM12 colon = system: KM12 colon
MCF7 breast = system: MCF7 breast

Structure (SMILES) | growth (T-47D breast) | growth (BT-549 breast) | growth (MDA-MB-435 melanoma) | growth (SW-620 colon) | growth (HCT-116 colon) | growth (HCC-2998 colon) | growth (KM12 colon) | growth (MCF7 breast)
CCSCC1CC(O)(c2ccccc2)CC(c2ccc(F)cc2)O1 (stereo not drawn) | -4.7% (active) | -0.126% (active) | 5.06% (active) | 8.68% (active) | 1.4% (active) | 69.3% | -47.2% (active) | 
Nc1n[nH]c2cccc(C#Cc3cccc(C(=O)Nc4cccc(C(F)(F)F)c4)c3)c12 | 46.9% | 84.9% | 52.5% | 55.9% | 27.5% | 62% | 46.7% | 71.6%
COc1ccc(/C=C2\Oc3cc(OCCCN4CCCCC4)ccc3C2=O)cc1OC | 97.8% | 83.9% | 100% | 85% | 76% | 108% | 93.6% | 85.9%
NS(=O)(=O)c1ccc(Cn2c(SCC(=O)N/N=C/c3ccccc3O)nc3ccccc3c2=O)cc1 | 33.3% | 56.1% | 71.7% | 60.4% | 42.7% | 50.7% | 39.2% | 50%
COc1ccc2[nH]c(O)c(/C=c3/cc4c(c(-c5ccc(F)cc5)n3)=Nc3ccccc3-4)c2c1 | 73.6% | 98.9% | 34.4% | 27.5% | 27.9% | 72.8% | 43.7% | 26.8%
CC(C)(C)[Si](C)(C)OC1[C@@H](O[Si](C)(C)C(C)(C)C)[C@@H](CNC(=O)NC(=O)CCl)O[C@H]1n1cnc2c(NC(=O)Nc3ccccc3)ncnc21 (stereo partly drawn) | -45.7% (active) | -85.9% (active) | -79.1% (active) | -49.7% (active) | -99% (active) |  | -79.4% (active) | -71.8% (active)
OCc1cnccc1NCCCOc1ccccc1 | 101% | 108% | 110% | 98.3% | 100% | 97.1% | 106% | 92.1%
CCOC(=O)c1ccc2c(c1)ncn2-c1ccc(NC(=O)Nc2cccc(C)c2)cc1 | 31.2% | 115% | 77.6% | 81.6% | 57.2% | 90.6% | 27.7% | 54.7%
Cc1cc2cc3ccc(N(C)C)cc3nc2cc1N | -9.44% (active) | 20.7% | 5.71% (active) | -37.9% (active) | -20% (active) |  | -20.7% (active) | -4.08% (active)
O=C(C1CCC1)N1N=C(c2ccc(-n3ccc(C(F)(F)F)n3)cc2)CC1c1ccc[nH]1 (stereo not drawn) | 78% | 119% | 99.7% | 103% | 94.4% | 113% | 89.7% | 91.9%
C=C1C(=O)O[C@H]2[C@H]1CC/C(CNC(=O)/C=C/c1ccccc1)=C\CC[C@@]1(C)O[C@@H]21 | -12.1% (active) | -56.8% (active) | -8.54% (active) | -68.4% (active) | -58.9% (active) | -7.49% (active) | 76.5% | -22.2% (active)
COc1ccc(C(=O)/C=C/c2cc3ccccc3n3nnnc23)cc1 | 92.1% | 99.2% | 103% | 113% | 106% | 111% | 109% | 94.7%
COc1ccc2c(c1)C(=O)CC(c1ccccc1OC)O2 (stereo not drawn) | 91.1% | 96.5% | 100% | 103% | 103% | 105% | 102% | 
O=C(O)c1ccc(NCc2cn(-c3ccc(C(F)(F)F)cc3)nc2-c2ccc(C(=O)O)cc2)cc1 | 100% | 108% | 102% | 110% | 109% | 107% | 104% | 
CN(C)CCC(=O)c1ccc([N+](=O)[O-])cc1 | 89.4% |  | 104% | 106% | 103% | 106% | 113% | 89.4%
Nc1c(S(=O)(=O)O)cc2c3c(cccc13)C(=O)OC2=O | 96% | 104% | 102% | 99.8% | 98.6% | 102% | 92.5% | 
Oc1c(Cl)cc(Cl)c(Cl)c1CNCCNCc1c(O)c(Cl)cc(Cl)c1Cl | 20.2% |  | 37.1% | 31.5% | 13.9% | 25.2% | 24% | 15.6%
CC(Sc1nc2sc3c(c2c(=O)n1-c1ccc(Cl)cc1)CCCC3)C(=O)Nc1nc(-c2ccc(Br)cc2)cs1 (stereo not drawn) | 98.2% | 90.3% | 102% | 104% | 93.4% | 101% | 104% | 
CCN(CC)CCn1c(=O)c2cc(OC)c(OC)cc2c2ccc3cc4c(cc3c21)OCO4 | 39.1% | 26.2% | 50.4% | 26% | 8.5% (active) | 74.9% | 41.9% | 
Cc1cnc(C(=O)Nc2nc3ccc(S(=O)(=O)Nc4ccc(C(C)(C)C)cc4)cc3[nH]2)cn1 | 27.1% | 26.7% | -64.6% (active) | 18.6% | 14.2% | 33.3% | 22.9% | 
Cc1ccc(-n2c3c(c(-c4ccccc4)c2-c2ccccc2)C2=NCCN2C=N3)cc1 | 72.7% | 107% | 97.8% | 89.9% | 76.5% | 108% | 90.5% | 
O=C1C=CC(=O)N1c1cccc(Cl)c1 | 93.7% | 108% | 101% | 76% | 89.7% | 104% | 104% | 
CC(C)c1ccc(Nc2ccc3c(OCCCN4CCN(C)CC4)cccc3n2)cc1 | 68.9% | 79.6% | 22.6% | 4.69% (active) | 18.6% | 64.7% | 39.3% | 
CCC(=O)Oc1ccc(/C(=C(\C)c2ccccc2)c2ccc(OCCN3CCCCC3)cc2)cc1 | 34.3% | 82.6% | 81.4% | 87.1% | 60.9% | 65.2% | 65% | 
N#C/C(=C\c1ccc([N+](=O)[O-])s1)c1nc2cc(Br)ccc2s1 | 4.46% (active) | -13% (active) | 0.206% (active) |  | -66.4% (active) | -8.27% (active) | 16.2% | -14.2% (active)

Structure (SMILES) | growth (T-47D breast) | growth (BT-549 breast) | growth (MDA-MB-435 melanoma) | growth (SW-620 colon) | growth (HCT-116 colon) | growth (HCC-2998 colon) | growth (KM12 colon) | growth (MCF7 breast)
Nc1ccccc1NC(=O)c1ccc(-n2nc(-c3ccccc3)c3ccccc32)cc1 | 76.9% | -92.3% (active) | 92.2% | 84.8% | 58.1% | 104% | 91.4% | 
CCCCCCNC(=O)Oc1ccc(/C(=C(\C)c2ccccc2)c2ccc(OCCCN(C)C)cc2)cc1 | 46.2% | 85.4% | 48.3% | 92.4% | 47.1% | 86.7% | 74.3% | 
CC(=O)c1cc2c(N)c(C(=O)Nc3cccc4ccncc34)sc2nc1C | 97.1% | 102% | 6.83% (active) | 101% | 102% | 107% | 101% | 
COc1ccc(OC)c(CCn2cncc2-c2c[nH]c3ccccc23)c1 | 45.8% | 83.8% | 58.9% |  | 77.7% | 91.8% | 89.1% | 71%
CCc1ccc(CNc2ccc(N3CCOCC3)c(C(=O)O)c2)cc1 | 86.3% | 105% | 108% | 111% | 86.1% | 104% | 106% | 
CCOC(=O)Oc1c(OC)cc(C(=O)c2ccc(OC)c(O)c2OC)cc1OC | 43.8% | 40.1% | -47.4% (active) | 20.5% | 9.57% (active) | 39.7% | 25.7% | 
O=C(CCN1CCCC1)c1ccc([N+](=O)[O-])cc1 | 88.6% |  | 107% | 105% | 105% | 94.8% | 105% | 87.6%
CC(=O)[C@H]1CCC/C=C/[C@@H]2C[C@H](O)C[C@H]2[C@H](O)/C=C/C(=O)O1 | -12.2% (active) | 9.71% (active) | 8.17% (active) | -33.5% (active) | -45.1% (active) | -23.3% (active) | -26.9% (active) | 
CCC(CC)NCC(C)(C)O | 123% | 106% | 108% | 107% | 103% | 92.2% | 104% | 
CN1CCN(CCNc2nccc(-c3c(-c4cccc(O)c4)nc4sccn34)n2)S1(=O)=O | 68.5% | 52.3% | 29.2% | 65.4% | 25.1% | 88% | 34.4% | 
COc1cc(CC(=O)c2ccc(O)c(OC)c2)ccc1O | 89.6% | 110% | 112% | 102% | 100% | 103% | 103% | 
COc1cc2c(=O)n(CCN)c3c4cc5c(cc4ccc3c2cc1OC)OCO5 | 27.1% | 35.2% | -91% (active) | -75.6% (active) | -70.9% (active) | 44.9% | -64% (active) | 
CCOC(=O)c1cc(C(=O)c2ccc(OC)c(OC)c2)n2c1ccc1ccccc12 | 85.3% | 100% | 89.5% | 93.4% | 88% | 109% | 98.4% | 
CN1CCN(C(=O)[C@]23CCC(C)(C)C[C@H]2C2=CC[C@@H]4[C@@]5(C)C/C(=C/c6ccncc6)C(=O)C(C)(C)[C@@H]5CC[C@@]4(C)[C@]2(C)CC3)CC1 | 37% | 80.2% | 48.2% | 33.8% | 16.4% | 43.8% | 45.8% | 
NCCCCCCNc1cc(-c2cccc(OC(F)(F)F)c2)nc2ccc(N3CCCC3)cc12 | -15.4% (active) | 55.7% | -99.8% (active) | -86.3% (active) | -63.3% (active) | -66.5% (active) | -82.7% (active) | 
O=C1Nc2cc(-c3cccc([N+](=O)[O-])c3)ccc2/C1=C/c1ccc[nH]1 | -10.6% (active) | 23% | 97.7% | 93.3% | 97.9% | 61% | 46.7% | 
C=C1C(=O)O[C@H]2[C@H]1CC/C(COC(=O)NCc1c[nH]c3ccc(F)cc13)=C\CC[C@@]1(C)O[C@@H]21 | -58.3% (active) | -51.6% (active) | -63.5% (active) | -72.4% (active) | -86.7% (active) | 68.3% | 33.5% | 
CCCNC(=O)Oc1ccc(/C(=C(\C)c2ccccc2)c2ccc(OCCCN(C)C)cc2)cc1 | 33.3% | 83% | 63% | 90% | 54.2% | 64.8% | 67.2% | 
CCOC(=O)c1nc2c3ccccc3ccn2c1C(=O)OCC | 98.2% | 103% | 105% |  | 104% | 103% | 100% | 95.9%
NC(=O)CSSCC(N)=O | 103% |  | 91.6% | 95.3% | 91.6% |  | 101% | 103%
CC(C)(C)c1cc(C=O)cc(C(C)(C)C)c1O | 110% | 92.5% | 111% | 97.7% | 92.9% | 93.6% | 99.6% | 
CCN(c1ccccc1)S(=O)(=O)c1cc([N+](=O)[O-])ccc1Cl | 26.6% | 49.4% | 62.3% | 46.3% | 24.6% | 110% | 54.1% | 
COC(=O)C1=C(C(=O)ON)C2C=CC1(C(Cc1ccccc1)Nc1ccccc1)O2 (stereo not drawn) | -51.1% (active) | 106% | 94.5% | -60% (active) | -73.8% (active) | 93.6% | 103% | 
[O-][n+]1c(Cl)cc(Cl)c2ccccc21 | 97.7% |  | 101% | 107% | 103% | 104% | 95.1% | 97.4%
O=C(Cc1ccc(/C=C/C(=O)c2ncc[nH]2)cc1)Nc1ccc(Cl)cc1 | 23.2% | 29.3% | 23.8% | -35.3% (active) | -47.5% (active) | 79.4% | -39% (active) | 
